In the first test the test system is TEK.
Turning to `Cl.O=C(Nc1ccc(Oc2ccc3[nH]c(NC(=O)c4ccccc4)nc3c2)cc1)Nc1cc(C(F)(F)F)ccc1F` [GW709042A], the Kinases covered entry is “TEK”. As for `Cl.O=C(Nc1ccc(Oc2ccc3[nH]c(NC(=O)c4ccco4)nc3c2)cc1)Nc1cc(C(F)(F)F)ccc1F` [GW683134A], the Kinases covered entry is given as “TEK”. Take `Nc1ncnc2occ(-c3ccc(NC(=O)Nc4cc(C(F)(F)F)ccc4F)cc3)c12` [GW770249X]: the Kinases covered entry is listed as “TEK”. On to `COC(=O)Nc1nc2ccc(Oc3ccc(NC(=O)Nc4cc(C(F)(F)F)ccc4F)cc3)cc2s1.Cl` [GW693917A], for which the Kinases covered result is “TEK”.

Another test concerns TYK2.
On to `COc1ccc(-c2cc3c(N)ncnc3o2)cc1` [GW642138X], for which the Kinases covered result is recorded as “TYK2”.

As for `Nc1ncnc2[nH]c(-c3ccccc3)nc12` [AH5015], the Kinases covered result is on record as “TYK2”.

Take `CN(C)C/C=C/C(=O)Nc1ccc(C(=O)Nc2cccc(Nc3ncc(Cl)c(-c4c[nH]c5ccccc45)n3)c2)cc1` [THZ1]: the Kinases covered result is given as “TYK2”.

The values are drawn from article PMC7826789 (International Journal of Molecular Sciences, 2021).
